Tests used:
Assay in all cases: DAPPL (digital affinity profiling via proximity ligation, sequencing); 10 mM Tris-HCl pH 7.5, 50 mM NaCl, 1 mM DTT, 4% glycerol, room temperature, 30 min; GST-TFs on glutathione beads, 16-mer random dsDNA library, 0.1% formaldehyde crosslink after washing; high values mean tight binding
FEV = biological target: T1, FEV (Homo sapiens, UniProt Q99581 1-238); conditions: protein: recombinant; tags: N-terminal GST; dsDNA, one strand shown
T1 sequence: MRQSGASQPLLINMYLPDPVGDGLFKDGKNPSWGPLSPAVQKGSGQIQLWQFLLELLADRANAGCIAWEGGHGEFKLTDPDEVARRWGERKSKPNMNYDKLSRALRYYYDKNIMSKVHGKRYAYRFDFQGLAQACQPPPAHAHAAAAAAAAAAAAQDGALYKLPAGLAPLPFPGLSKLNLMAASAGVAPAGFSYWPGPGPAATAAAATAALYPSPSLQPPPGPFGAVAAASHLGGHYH
Outline: (§1)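 Binding signal is each hexamer's read frequency for a factor divided by its frequency in the tag-only sample. The factors were GST-fused human transcription factors from yeast, captured on glutathione beads, DNA-barcoded and pooled with that sample. Pools were incubated with 200 nmole of a random double-stranded 16-mer DNA library in Tris/NaCl/DTT/glycerol buffer at room temperature for 30 min, then washed, crosslinked with 0.1% formaldehyde, proximity-ligated with BsaI/T4 ligase (1 h, 37 °C), PCR-amplified and sequenced on an Illumina NextSeq500.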

ETV5 = ETV5 (Homo sapiens, UniProt P41161 1-510); conditions: protein: recombinant; tags: N-terminal GST; dsDNA, one strand shown
Chain of ETV5 (P41161 whole entry): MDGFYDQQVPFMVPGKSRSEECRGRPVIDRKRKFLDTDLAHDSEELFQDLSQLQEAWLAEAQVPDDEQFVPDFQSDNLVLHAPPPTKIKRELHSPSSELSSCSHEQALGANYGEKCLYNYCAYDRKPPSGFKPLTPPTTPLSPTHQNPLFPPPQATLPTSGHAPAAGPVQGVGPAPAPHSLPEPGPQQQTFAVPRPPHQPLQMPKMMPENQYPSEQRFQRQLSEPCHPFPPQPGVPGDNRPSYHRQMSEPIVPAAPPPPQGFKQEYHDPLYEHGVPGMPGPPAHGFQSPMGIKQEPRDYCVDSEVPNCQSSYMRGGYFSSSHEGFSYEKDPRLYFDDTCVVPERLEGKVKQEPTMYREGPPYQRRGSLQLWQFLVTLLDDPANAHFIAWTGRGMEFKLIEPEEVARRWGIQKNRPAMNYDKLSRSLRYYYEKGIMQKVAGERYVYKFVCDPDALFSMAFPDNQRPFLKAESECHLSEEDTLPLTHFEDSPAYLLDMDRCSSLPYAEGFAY
Outline: as §1

HSF1 = HSF1 (Homo sapiens, UniProt Q00613 1-529); conditions: protein: recombinant; tags: N-terminal GST; chain copies: 3; dsDNA, one strand shown
Chain of HSF1 (Q00613 whole entry): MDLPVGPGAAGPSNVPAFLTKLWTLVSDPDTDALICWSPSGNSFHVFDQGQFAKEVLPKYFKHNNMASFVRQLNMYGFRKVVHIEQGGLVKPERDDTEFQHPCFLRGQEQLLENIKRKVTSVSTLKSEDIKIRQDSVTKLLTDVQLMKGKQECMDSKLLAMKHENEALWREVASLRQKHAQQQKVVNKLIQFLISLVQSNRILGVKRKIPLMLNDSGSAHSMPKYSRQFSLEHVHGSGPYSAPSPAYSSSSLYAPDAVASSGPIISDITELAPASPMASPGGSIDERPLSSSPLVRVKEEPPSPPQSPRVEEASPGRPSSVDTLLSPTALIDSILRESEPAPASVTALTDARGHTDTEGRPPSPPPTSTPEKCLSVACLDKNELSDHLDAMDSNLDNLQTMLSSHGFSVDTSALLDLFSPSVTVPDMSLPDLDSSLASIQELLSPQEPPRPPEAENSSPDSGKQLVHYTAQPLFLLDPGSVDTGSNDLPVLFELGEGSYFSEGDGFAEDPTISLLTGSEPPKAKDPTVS
Outline: as §1

SPIC = biological target: T2, SPIC (Homo sapiens, UniProt Q8N5J4 1-248); conditions: protein: recombinant; tags: N-terminal GST; dsDNA, one strand shown
T2 sequence: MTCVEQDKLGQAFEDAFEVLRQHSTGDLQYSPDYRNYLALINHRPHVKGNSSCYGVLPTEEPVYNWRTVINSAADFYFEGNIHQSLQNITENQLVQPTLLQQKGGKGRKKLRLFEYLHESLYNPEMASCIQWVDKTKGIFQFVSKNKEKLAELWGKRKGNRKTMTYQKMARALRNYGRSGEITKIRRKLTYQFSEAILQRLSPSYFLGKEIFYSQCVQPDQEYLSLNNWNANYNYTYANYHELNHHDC
Outline: as §1

ELF4 = ELF4 (Homo sapiens, UniProt Q99607 1-663); conditions: protein: recombinant; tags: N-terminal GST; dsDNA, one strand shown
Chain of ELF4 (Q99607 whole entry): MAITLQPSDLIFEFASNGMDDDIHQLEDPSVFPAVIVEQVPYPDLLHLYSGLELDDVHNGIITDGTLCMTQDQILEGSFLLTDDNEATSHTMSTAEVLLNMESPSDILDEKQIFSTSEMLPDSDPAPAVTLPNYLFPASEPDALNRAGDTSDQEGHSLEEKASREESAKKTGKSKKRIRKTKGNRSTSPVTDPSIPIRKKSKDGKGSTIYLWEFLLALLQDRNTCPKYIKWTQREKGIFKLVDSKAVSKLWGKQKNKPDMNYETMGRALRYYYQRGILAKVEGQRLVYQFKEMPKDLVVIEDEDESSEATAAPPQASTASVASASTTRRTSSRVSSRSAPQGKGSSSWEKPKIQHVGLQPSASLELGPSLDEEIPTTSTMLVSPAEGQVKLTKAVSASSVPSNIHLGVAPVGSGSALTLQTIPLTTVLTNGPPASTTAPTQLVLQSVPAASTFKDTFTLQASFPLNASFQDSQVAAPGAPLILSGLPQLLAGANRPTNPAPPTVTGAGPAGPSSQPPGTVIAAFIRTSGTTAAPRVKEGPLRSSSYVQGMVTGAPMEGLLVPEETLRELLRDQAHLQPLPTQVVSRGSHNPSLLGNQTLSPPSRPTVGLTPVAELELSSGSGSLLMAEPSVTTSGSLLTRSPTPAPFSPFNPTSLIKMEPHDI
Outline: as §1

ELK4 = biological target: T3, ELK4 (Homo sapiens, UniProt P28324-2 1-405); conditions: protein: recombinant; tags: N-terminal GST; dsDNA, one strand shown
T3 sequence: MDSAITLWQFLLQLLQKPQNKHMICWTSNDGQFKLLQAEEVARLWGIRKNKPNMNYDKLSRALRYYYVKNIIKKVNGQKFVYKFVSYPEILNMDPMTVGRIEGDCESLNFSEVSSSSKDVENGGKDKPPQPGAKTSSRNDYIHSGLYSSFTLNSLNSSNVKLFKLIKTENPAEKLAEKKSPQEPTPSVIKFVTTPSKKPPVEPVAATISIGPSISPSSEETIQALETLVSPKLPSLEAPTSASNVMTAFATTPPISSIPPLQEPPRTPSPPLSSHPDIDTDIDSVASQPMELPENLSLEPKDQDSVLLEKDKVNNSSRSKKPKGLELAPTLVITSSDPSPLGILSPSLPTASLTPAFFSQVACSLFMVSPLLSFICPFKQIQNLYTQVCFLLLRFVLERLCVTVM
Outline: as §1

ETV2 = biological target: T4, ETV2 (Homo sapiens, UniProt O00321 1-342); conditions: protein: recombinant; tags: N-terminal GST; dsDNA, one strand shown
T4 sequence: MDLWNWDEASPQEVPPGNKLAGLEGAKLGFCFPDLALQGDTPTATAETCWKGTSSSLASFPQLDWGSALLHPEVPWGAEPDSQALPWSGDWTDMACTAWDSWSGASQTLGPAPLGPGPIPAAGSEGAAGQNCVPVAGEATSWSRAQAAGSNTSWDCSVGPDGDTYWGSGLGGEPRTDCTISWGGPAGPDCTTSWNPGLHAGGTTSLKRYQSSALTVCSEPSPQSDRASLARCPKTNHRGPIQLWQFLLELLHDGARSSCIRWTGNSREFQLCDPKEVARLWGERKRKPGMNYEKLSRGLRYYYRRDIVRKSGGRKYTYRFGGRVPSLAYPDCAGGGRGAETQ
Outline: as §1

ELF3 = biological target: T5, ELF3 (Homo sapiens, UniProt P78545 1-371); conditions: protein: recombinant; tags: N-terminal GST; dsDNA, one strand shown
T5 sequence: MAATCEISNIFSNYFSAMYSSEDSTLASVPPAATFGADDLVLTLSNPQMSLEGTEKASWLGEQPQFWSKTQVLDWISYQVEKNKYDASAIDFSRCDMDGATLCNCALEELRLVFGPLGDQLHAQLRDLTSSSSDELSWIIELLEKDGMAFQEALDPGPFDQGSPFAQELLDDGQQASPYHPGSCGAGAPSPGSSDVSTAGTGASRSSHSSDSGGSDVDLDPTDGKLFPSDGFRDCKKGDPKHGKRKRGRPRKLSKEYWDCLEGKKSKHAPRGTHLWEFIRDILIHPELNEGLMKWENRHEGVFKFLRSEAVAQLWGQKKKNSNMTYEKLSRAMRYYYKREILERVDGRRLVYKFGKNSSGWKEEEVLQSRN
Outline: as §1

CRX = CRX (Homo sapiens, UniProt O43186 1-299); conditions: protein: recombinant; tags: N-terminal GST; dsDNA, one strand shown
Chain of CRX (O43186 whole entry): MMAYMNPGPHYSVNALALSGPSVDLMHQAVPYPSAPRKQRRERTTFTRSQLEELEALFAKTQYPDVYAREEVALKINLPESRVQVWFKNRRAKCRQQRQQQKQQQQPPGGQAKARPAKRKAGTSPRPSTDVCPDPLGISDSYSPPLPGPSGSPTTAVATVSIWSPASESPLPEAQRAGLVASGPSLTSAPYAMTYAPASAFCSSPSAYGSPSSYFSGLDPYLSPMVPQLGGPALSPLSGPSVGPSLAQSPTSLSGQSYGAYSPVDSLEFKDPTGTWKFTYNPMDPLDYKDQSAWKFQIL
Outline: as §1

ETV1 = ETV1 (Homo sapiens, UniProt P50549 1-477); conditions: protein: recombinant; tags: N-terminal GST; dsDNA, one strand shown
Chain of ETV1 (P50549 whole entry): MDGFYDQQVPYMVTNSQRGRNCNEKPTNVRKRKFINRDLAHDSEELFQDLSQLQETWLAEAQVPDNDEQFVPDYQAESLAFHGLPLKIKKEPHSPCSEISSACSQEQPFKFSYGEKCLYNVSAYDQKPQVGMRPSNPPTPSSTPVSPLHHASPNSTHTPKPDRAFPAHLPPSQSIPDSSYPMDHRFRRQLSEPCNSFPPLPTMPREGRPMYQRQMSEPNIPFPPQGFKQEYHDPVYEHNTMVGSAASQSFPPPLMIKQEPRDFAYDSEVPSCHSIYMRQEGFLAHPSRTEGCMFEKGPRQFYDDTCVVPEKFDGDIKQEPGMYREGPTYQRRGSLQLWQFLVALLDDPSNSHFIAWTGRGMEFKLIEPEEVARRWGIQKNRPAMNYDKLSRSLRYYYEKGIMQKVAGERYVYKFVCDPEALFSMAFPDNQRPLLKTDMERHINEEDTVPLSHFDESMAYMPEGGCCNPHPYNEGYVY
Outline: as §1

ERF = biological target: T6, ERF (Homo sapiens, UniProt P50548 1-548); conditions: protein: recombinant; tags: N-terminal GST; dsDNA, one strand shown
T6 sequence: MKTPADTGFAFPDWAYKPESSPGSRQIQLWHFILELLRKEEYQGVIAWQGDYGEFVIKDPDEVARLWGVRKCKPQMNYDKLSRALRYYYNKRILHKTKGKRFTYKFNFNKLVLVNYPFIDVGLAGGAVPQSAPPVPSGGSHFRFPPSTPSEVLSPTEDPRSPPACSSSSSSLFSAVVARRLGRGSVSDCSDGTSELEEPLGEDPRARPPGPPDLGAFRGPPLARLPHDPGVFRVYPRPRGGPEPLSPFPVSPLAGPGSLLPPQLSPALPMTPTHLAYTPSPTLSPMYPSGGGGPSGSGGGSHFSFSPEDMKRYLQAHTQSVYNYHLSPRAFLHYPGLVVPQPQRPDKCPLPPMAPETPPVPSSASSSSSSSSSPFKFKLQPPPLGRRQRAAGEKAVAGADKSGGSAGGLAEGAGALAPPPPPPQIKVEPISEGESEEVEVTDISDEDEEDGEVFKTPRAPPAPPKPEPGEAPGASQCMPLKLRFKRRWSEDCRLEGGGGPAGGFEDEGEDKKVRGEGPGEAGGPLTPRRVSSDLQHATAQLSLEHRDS
Outline: as §1

ETV3L = biological target: T7, ETV3L (Homo sapiens, UniProt Q6ZN32 1-361); conditions: protein: recombinant; tags: N-terminal GST; dsDNA, one strand shown
T7 sequence: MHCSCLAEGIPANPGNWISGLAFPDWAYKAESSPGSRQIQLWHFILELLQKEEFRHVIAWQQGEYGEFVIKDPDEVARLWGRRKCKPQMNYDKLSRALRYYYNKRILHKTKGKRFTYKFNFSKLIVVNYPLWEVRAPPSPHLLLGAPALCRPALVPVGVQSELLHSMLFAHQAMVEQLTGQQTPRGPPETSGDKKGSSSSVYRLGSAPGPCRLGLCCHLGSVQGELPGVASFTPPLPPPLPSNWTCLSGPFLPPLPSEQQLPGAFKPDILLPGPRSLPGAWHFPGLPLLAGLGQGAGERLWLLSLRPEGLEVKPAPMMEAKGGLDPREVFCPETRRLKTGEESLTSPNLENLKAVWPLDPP
Outline: as §1

ETS2 = biological target: T8, ETS2 (Homo sapiens, UniProt P15036 1-469); conditions: protein: recombinant; tags: N-terminal GST; dsDNA, one strand shown
T8 sequence: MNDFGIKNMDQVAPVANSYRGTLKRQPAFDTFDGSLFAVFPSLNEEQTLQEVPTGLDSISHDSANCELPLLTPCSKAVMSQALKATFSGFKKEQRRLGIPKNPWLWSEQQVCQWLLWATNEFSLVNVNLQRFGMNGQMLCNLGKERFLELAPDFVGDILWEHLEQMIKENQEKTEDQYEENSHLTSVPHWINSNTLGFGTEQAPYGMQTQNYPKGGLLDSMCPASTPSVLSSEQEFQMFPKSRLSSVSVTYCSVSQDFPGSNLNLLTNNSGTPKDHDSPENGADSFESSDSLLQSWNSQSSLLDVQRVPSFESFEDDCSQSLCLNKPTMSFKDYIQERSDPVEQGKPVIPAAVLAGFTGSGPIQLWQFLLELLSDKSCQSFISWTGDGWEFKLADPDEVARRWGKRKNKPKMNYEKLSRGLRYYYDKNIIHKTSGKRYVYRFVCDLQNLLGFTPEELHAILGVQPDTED
Outline: as §1

SPDEF = biological target: T9, SPDEF (Homo sapiens, UniProt O95238 1-335); conditions: protein: recombinant; tags: N-terminal GST; dsDNA, one strand shown
T9 sequence: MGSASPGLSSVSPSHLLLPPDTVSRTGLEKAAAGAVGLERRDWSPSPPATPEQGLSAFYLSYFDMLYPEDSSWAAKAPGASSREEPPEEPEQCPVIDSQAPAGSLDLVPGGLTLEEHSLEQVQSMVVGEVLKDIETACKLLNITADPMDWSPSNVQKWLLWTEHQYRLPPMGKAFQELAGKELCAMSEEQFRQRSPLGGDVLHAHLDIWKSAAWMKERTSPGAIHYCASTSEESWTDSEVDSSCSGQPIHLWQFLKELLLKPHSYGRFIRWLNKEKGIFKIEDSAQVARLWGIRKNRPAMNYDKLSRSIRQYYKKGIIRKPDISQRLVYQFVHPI
Outline: as §1

ETV7 = biological target: T10, ETV7 (Homo sapiens, UniProt Q9Y603 1-341); conditions: protein: recombinant; tags: N-terminal GST; dsDNA, one strand shown
T10 sequence: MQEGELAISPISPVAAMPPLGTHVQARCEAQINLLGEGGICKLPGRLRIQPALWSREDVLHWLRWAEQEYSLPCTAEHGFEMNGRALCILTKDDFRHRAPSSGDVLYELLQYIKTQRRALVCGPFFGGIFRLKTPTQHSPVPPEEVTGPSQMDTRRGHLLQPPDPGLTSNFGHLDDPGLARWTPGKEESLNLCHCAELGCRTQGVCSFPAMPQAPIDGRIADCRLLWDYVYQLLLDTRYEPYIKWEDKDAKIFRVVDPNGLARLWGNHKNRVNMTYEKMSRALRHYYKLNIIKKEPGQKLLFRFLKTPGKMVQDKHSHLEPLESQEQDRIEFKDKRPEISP
Outline: as §1

ELF5 = biological target: T11, ELF5 (Homo sapiens, UniProt Q9UKW6-2 1-255); conditions: protein: recombinant; tags: N-terminal GST; dsDNA, one strand shown
T11 sequence: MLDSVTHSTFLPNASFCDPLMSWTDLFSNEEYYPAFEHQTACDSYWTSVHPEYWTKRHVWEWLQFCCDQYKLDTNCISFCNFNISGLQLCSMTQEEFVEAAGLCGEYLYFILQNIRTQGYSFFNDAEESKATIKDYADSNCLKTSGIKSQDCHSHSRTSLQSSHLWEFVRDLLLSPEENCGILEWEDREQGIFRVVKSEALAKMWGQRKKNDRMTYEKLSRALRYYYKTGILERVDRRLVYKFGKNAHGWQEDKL
Outline: as §1

ETV3 = biological target: T12, ETV3 (Homo sapiens, UniProt P41162-2 1-143); conditions: protein: recombinant; tags: N-terminal GST; dsDNA, one strand shown
T12 sequence: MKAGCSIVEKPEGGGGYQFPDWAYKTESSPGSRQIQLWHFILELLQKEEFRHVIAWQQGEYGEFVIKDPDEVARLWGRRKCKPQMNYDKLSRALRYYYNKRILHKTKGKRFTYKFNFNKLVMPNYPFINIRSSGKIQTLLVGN
Outline: as §1

ETV6 = ETV6 (Homo sapiens, UniProt P41212 1-452); conditions: protein: recombinant; tags: N-terminal GST; dsDNA, one strand shown
Chain of ETV6 (P41212 whole entry): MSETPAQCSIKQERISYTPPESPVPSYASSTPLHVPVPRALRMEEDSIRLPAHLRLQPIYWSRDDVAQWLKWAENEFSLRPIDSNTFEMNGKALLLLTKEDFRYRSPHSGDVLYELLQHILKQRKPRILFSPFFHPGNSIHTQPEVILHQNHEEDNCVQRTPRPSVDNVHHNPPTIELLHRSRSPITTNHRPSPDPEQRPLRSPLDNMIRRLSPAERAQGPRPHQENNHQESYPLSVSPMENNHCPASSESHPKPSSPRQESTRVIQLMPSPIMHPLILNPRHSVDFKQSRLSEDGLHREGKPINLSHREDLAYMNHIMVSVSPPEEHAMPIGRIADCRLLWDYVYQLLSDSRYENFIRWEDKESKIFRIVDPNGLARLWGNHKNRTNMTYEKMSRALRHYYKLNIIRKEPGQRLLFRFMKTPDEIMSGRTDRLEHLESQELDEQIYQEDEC
Outline: as §1

CTTATT
binding signal (FEV): 1.46 fold enrichment (6-mer frequency, TF over GST control) | binding signal (ETV5): 1.42 fold enrichment (6-mer frequency, TF over GST control) | binding signal (HSF1): 1.87 fold enrichment (6-mer frequency, TF over GST control) | binding signal (SPIC): 1.62 fold enrichment (6-mer frequency, TF over GST control) | binding signal (ELF4): 1.43 fold enrichment (6-mer frequency, TF over GST control) | binding signal (ELK4): 1.49 fold enrichment (6-mer frequency, TF over GST control) | binding signal (ETV2): 1.5 fold enrichment (6-mer frequency, TF over GST control) | binding signal (ELF3): 1.51 fold enrichment (6-mer frequency, TF over GST control) | binding signal (CRX): 2.55 fold enrichment (6-mer frequency, TF over GST control) | binding signal (ETV1): 1.52 fold enrichment (6-mer frequency, TF over GST control) | binding signal (ERF): 1.44 fold enrichment (6-mer frequency, TF over GST control) | binding signal (ETV3L): 1.5 fold enrichment (6-mer frequency, TF over GST control) | binding signal (ETS2): 1.51 fold enrichment (6-mer frequency, TF over GST control) | binding signal (SPDEF): 1.54 fold enrichment (6-mer frequency, TF over GST control) | binding signal (ETV7): 1.43 fold enrichment (6-mer frequency, TF over GST control) | binding signal (ELF5): 1.42 fold enrichment (6-mer frequency, TF over GST control) | binding signal (ETV3): 1.31 fold enrichment (6-mer frequency, TF over GST control) | binding signal (ETV6): 1.48 fold enrichment (6-mer frequency, TF over GST control)
